From PubChem BioAssay (EPA / NIEHS)
Activity calls are given as the source filed them. The calls were made as follows: active = hit-call score of the fitted dose curve at least 0.9, where 1 is the maximum; inactive = score below 0.9.

Experiments:
Details in all cases: mRNA level, 48 h; actives raise or lower the signal
[1] = read-out: Insulin-like growth factor-binding protein 1 (IGFBP1), IGFBP1 (gene 3484); assay: LTEA_HepaRG_IGFBP1: Life Technologies and Expression Analysis (LTEA) Assay for Insulin-like growth factor-binding protein 1 (IGFBP1) using HepaRG (AID 2283508)
Summary of the method: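 Thawed HepaRG cells are plated for 48 h, switched to serum-free induction medium, then dosed in duplicate for another 48 h (100 uM top, half-log steps). Lysates in RLT go to qRT-PCR, and gain or loss of signal is fitted relative to vehicle.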

[2] = read-out: Interleukin 6 (IL6), IL6 (gene 3569); assay: LTEA_HepaRG_IL6: Life Technologies and Expression Analysis (LTEA) Assay for Interleukin 6 (IL6) using HepaRG (AID 2283509)
Summary of the method: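 HepaRG cells exposed in duplicate for 48 h to eight half-log concentrations, top 100 uM, in 0.5% DMSO serum-free induction medium. mRNA measured by qRT-PCR, normalized to ACTB, GAPDH and POLR2A. Bidirectional fit versus DMSO.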

[3] = read-out: Interleukin 6 Receptor (IL6R), IL6R (gene 3570); assay: LTEA_HepaRG_IL6R: Life Technologies and Expression Analysis (LTEA) Assay for Interleukin 6 Receptor (IL6R) using HepaRG (AID 2283510);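 as to AC50: TaqMan qRT-PCR signal normalized to ACTB GAPDH and POLR2A housekeeping genes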
Summary of the method: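 Differentiated human HepaRG cells, plated 48 h then switched to serum-free induction medium, were dosed in duplicate for 48 h at eight half-log concentrations up to 100 uM in 0.5% DMSO. IL6R mRNA quantified by qRT-PCR, normalized to ACTB/GAPDH/POLR2A; bidirectional fit versus DMSO.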

[4] = read-out: Potassium channel subfamily K member 1 (KCNK1), KCNK1 (gene 3775); assay: LTEA_HepaRG_KCNK1: Life Technologies and Expression Analysis (LTEA) Assay for Potassium channel subfamily K member 1 (KCNK1) using HepaRG (AID 2283511)
Summary of the method: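 Differentiated HepaRG cells, 48 h exposure in serum-free induction medium with 0.5% DMSO; 8 concentrations, half-log from 100 uM, duplicate. KCNK1 mRNA by qRT-PCR, normalized to ACTB, GAPDH, POLR2A; bidirectional fit vs DMSO.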

[5] = read-out: Keratin 19 (KRT19), KRT19 (gene 3880); assay: LTEA_HepaRG_KRT19: Life Technologies and Expression Analysis (LTEA) Assay for Keratin 19 (KRT19) using HepaRG (AID 2283512)
Summary of the method: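 KRT19 transcript levels, measured by Fluidigm qRT-PCR against three housekeeping genes, are fitted for gain or loss of signal relative to DMSO. Human HepaRG cells receive test chemicals (top 100 uM, half-log steps, 0.5% DMSO) for 48 hours.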

[6] = read-out: JUN Transcription Factor, JUN (gene 3725); assay: LTEA_HepaRG_JUN: Life Technologies and Expression Analysis (LTEA) Assay for JUN Transcription Factor using HepaRG (AID 2283513)
Summary of the method: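 Differentiated HepaRG cells were exposed to chemicals for 48 h in serum-free induction medium, 8 concentrations from 100 uM in half-log steps, 0.5% DMSO vehicle, in duplicate. JUN mRNA was quantified by TaqMan qRT-PCR, normalized to ACTB, GAPDH, POLR2A.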

[7] = read-out: Lipase C (LIPC), LIPC (gene 3990); assay: LTEA_HepaRG_LIPC: Life Technologies and Expression Analysis (LTEA) Assay for Lipase C (LIPC) using HepaRG (AID 2283514)
Summary of the method: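 HepaRG cells, 48 h after plating, treated in duplicate for 48 h in serum-free induction medium over 8 half-log concentrations from 100 uM, 0.5% DMSO. LIPC mRNA by TaqMan qRT-PCR normalized to ACTB/GAPDH/POLR2A; bidirectional fit versus DMSO.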

[8] = read-out: Lipoprotein lipase (LPL), LPL (gene 4023); assay: LTEA_HepaRG_LPL: Life Technologies and Expression Analysis (LTEA) Assay for Lipoprotein lipase (LPL) using HepaRG (AID 2283515)
Summary of the method: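 Differentiated HepaRG cells, plated 48 h, then exposed 48 h in serum-free induction medium to 8 concentrations (top 100 uM, half-log steps) in 0.5% DMSO, duplicate. LPL mRNA measured by qRT-PCR, normalized to ACTB, GAPDH and POLR2A.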

[9] = read-out: MicroRNA 122 (MIR122), gene 406906; assay: LTEA_HepaRG_MIR122: Life Technologies and Expression Analysis (LTEA) Assay for MicroRNA 122 (MIR122) using HepaRG (AID 2283516); also: the transcript read is the microRNA miR-122
Summary of the method: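 Differentiated human HepaRG cells were exposed 48 h in serum-free induction medium to eight half-log concentrations (top 100 uM, 0.5% DMSO). Transcript level was measured by TaqMan qRT-PCR, normalized to ACTB, GAPDH and POLR2A, and fitted bidirectionally versus DMSO.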

[10] = read-out: matrix metalloproteinase-10 (MMP10), MMP10 (gene 4319); assay: LTEA_HepaRG_MMP10: Life Technologies and Expression Analysis (LTEA) Assay for matrix metalloproteinase-10 (MMP10) using HepaRG (AID 2283517)
Summary of the method: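 Differentiated HepaRG cells in serum-free induction medium exposed 48 h in duplicate to 8-point half-log series up to 100 uM in 0.5% DMSO. mRNA quantified by qRT-PCR, normalised to ACTB, GAPDH, POLR2A; bidirectional fit versus DMSO.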

[11] = read-out: MYC, MYC (gene 4609); assay: LTEA_HepaRG_MYC: Life Technologies and Expression Analysis (LTEA) Assay for MYC using HepaRG (AID 2283518)
Summary of the method: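 HepaRG, ~100,000 cells/well, collagen I; 48 h plating; serum-free induction medium; 48 h dosing, duplicate, 100 uM top, half-log, 0.5% DMSO; total RNA → qRT-PCR MYC; gain/loss fit vs DMSO.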

[12] = read-out: matrix metalloproteinase-3 (MMP3), MMP3 (gene 4314); assay: LTEA_HepaRG_MMP3: Life Technologies and Expression Analysis (LTEA) Assay for matrix metalloproteinase-3 (MMP3) using HepaRG (AID 2283519)
Summary of the method: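 HepaRG cells (~100,000/well) in serum-free induction medium were dosed in duplicate for 48 h with an 8-point half-log series from 100 uM, 0.5% DMSO. MMP3 mRNA was quantified by Fluidigm TaqMan qRT-PCR, normalized to three housekeeping genes.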

[13] = read-out: Paternally Expressed 10 (PEG10), PEG10 (gene 23089); assay: LTEA_HepaRG_PEG10: Life Technologies and Expression Analysis (LTEA) Assay for Paternally Expressed 10 (PEG10) using HepaRG (AID 2283520)
Summary of the method: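 Differentiated HepaRG cells, plated 48 h then switched to serum-free induction medium, were exposed in duplicate for 48 h to eight half-log concentrations topping at 100 uM in 0.5% DMSO. PEG10 mRNA was quantified by TaqMan qRT-PCR, normalised to ACTB, GAPDH and POLR2A.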

[14] = read-out: Protein phosphatase 2A (PPP2R4), PTPA (gene 5524); assay: LTEA_HepaRG_PPP2R4: Life Technologies and Expression Analysis (LTEA) Assay for Protein phosphatase 2A (PPP2R4) using HepaRG (AID 2283522)
Summary of the method: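 Differentiated HepaRG cells in serum-free induction medium were exposed in duplicate for 48 h to eight concentrations, top 100 uM with half-log dilutions, in 0.5% DMSO. PPP2R4 mRNA was quantified by TaqMan qRT-PCR, normalized to ACTB, GAPDH and POLR2A.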

[15] = read-out: Phosphatase and tensin (PTEN), PTEN (gene 5728); assay: LTEA_HepaRG_PTEN: Life Technologies and Expression Analysis (LTEA) Assay for Phosphatase and tensin (PTEN) using HepaRG (AID 2283523)
Summary of the method: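 HepaRG cells, 48 h after plating, exposed in duplicate for 48 h in serum-free induction medium to 8 half-log concentrations up to 100 uM (0.5% DMSO). PTEN mRNA by qRT-PCR, normalized to ACTB, GAPDH, POLR2A; bidirectional fit versus DMSO.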

[16] = read-out: solute carrier (SLC22A1), SLC22A1 (gene 6580); assay: LTEA_HepaRG_SLC22A1: Life Technologies and Expression Analysis (LTEA) Assay for solute carrier (SLC22A1) using HepaRG (AID 2283524)
Summary of the method: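 Differentiated human HepaRG cells in serum-free induction medium, exposed 48 h in duplicate to 8-point half-log series from 100 µM top in 0.5% DMSO. SLC22A1 mRNA by TaqMan qRT-PCR normalized to ACTB, GAPDH, POLR2A; bidirectional fit versus DMSO.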

[17] = read-out: Pyruvate Dehydrogenase Kinase 4 (PDK4), PDK4 (gene 5166); assay: LTEA_HepaRG_PDK4: Life Technologies and Expression Analysis (LTEA) Assay for Pyruvate Dehydrogenase Kinase 4 (PDK4) using HepaRG (AID 2283525)
Summary of the method: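 HepaRG cells plated 48 h, then switched to serum-free induction medium and exposed in duplicate for 48 h to 8 half-log concentrations from 100 uM in 0.5% DMSO. PDK4 mRNA measured by qRT-PCR, normalized to ACTB, GAPDH and POLR2A; bidirectional fit versus DMSO.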

[18] = read-out: NAD(P)H dehydrogenase [quinone] 1 (NQO1), NQO1 (gene 1728); assay: LTEA_HepaRG_NQO1: Life Technologies and Expression Analysis (LTEA) Assay for NAD(P)H dehydrogenase [quinone] 1 (NQO1) using HepaRG (AID 2283526)
Summary of the method: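 Differentiated HepaRG cells, plated 48 h and then switched to serum-free induction medium, were exposed in duplicate for 48 h to 8-point half-log concentrations up to 100 uM in 0.5% DMSO. mRNA measured by qRT-PCR, normalized to ACTB, GAPDH, POLR2A; bidirectional fit versus DMSO.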

[19] = read-out: Nuclear factor erythroid 2-related factor 2 (Homo sapiens) (UniProt Q16236); assay: LTEA_HepaRG_NFE2L2: Life Technologies and Expression Analysis (LTEA) Assay for Nuclear factor erythroid 2-related factor 2 (NFE2L2) Transcription Factor using HepaRG (AID 2283527)
Summary of the method: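 Differentiated human HepaRG cells, serum-free induction medium, exposed 48 h in duplicate to eight half-log concentrations up to 100 uM in 0.5% DMSO. NFE2L2 mRNA by Fluidigm TaqMan qRT-PCR, normalised to ACTB, GAPDH, POLR2A; bidirectional change versus DMSO.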

[20] = read-out: Nuclear factor NF-kappa-B p105 subunit (Homo sapiens) (UniProt P19838); assay: LTEA_HepaRG_NFKB1: Life Technologies and Expression Analysis (LTEA) Assay for Nuclear Factor Kappa B Subunit 1 (NFKB1) using HepaRG (AID 2283521)
Summary of the method: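 Differentiated human HepaRG cells in serum-free induction medium with 0.5% DMSO were exposed for 48 h to eight half-log concentrations, top 100 uM, in duplicate. NFKB1 mRNA measured by Fluidigm TaqMan qRT-PCR, normalised to ACTB, GAPDH and POLR2A; bidirectional fit versus DMSO.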

Measured: AC50

Nuclear factor NF-kappa-B p105 subunit (Homo sapiens), sequence (P19838 whole entry, looked up): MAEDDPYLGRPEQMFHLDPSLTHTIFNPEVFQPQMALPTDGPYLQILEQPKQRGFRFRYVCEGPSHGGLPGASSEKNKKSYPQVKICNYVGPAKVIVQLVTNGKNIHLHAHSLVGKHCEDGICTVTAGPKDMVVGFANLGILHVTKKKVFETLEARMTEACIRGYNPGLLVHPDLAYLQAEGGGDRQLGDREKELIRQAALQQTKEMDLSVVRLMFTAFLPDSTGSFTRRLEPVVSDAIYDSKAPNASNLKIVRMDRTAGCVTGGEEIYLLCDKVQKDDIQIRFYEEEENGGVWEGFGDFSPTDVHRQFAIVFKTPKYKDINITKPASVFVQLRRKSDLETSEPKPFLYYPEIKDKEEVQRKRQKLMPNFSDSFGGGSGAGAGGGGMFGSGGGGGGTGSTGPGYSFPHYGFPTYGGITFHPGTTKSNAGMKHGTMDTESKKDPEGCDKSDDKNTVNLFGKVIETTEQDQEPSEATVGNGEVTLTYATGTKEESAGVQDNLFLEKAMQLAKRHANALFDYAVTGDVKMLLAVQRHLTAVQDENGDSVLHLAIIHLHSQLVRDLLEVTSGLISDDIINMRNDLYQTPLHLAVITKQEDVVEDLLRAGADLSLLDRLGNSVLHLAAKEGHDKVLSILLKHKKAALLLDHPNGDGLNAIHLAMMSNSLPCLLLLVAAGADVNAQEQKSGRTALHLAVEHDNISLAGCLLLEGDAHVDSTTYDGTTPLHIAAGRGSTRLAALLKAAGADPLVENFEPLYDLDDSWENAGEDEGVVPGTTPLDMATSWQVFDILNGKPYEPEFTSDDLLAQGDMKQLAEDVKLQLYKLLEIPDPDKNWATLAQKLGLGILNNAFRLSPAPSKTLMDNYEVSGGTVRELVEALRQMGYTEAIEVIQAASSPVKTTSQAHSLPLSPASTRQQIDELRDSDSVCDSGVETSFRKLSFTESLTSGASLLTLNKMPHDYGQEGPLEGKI
Nuclear factor erythroid 2-related factor 2 (Homo sapiens), sequence (Q16236 whole entry, looked up): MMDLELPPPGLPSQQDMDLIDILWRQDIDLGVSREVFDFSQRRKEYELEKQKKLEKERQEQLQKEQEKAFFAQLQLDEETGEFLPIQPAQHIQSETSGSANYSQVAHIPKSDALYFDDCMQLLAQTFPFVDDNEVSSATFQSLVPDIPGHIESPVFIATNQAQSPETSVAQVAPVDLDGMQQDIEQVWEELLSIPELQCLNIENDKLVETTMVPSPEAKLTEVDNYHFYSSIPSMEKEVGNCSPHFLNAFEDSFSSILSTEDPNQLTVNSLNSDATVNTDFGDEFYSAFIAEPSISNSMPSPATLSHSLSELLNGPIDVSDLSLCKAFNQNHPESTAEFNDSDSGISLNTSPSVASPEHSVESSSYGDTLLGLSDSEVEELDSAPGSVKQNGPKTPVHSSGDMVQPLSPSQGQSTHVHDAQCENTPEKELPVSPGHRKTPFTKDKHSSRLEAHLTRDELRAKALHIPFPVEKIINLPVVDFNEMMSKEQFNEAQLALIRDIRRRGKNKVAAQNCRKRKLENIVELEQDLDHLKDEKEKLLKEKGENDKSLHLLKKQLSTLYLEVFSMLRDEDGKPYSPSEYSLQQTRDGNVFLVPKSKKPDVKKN

CN1CCCC1=O
not listed: [20]
inactive: all other assays above

CCCCCCCCCCCC(=O)OC
inactive: all assays above

Cc1cc(=O)[nH]c(=S)[nH]1
not listed: [1]
inactive: all other assays above

O=C(OCCCCCOC(=O)c1ccccc1)c1ccccc1
active: [2] 1.02 µM | [3] 1.91 µM | [4] 2.57 µM | [6] 1.29 µM | [7] 2.1 µM | [8] 0.973 µM | [9] 0.449 µM | [11] 2.26 µM | [12] 2.23 µM | [20] 2.08 µM | [14] 2.43 µM | [15] 1.85 µM | [17] 0.309 µM | [18] 1.8 µM | [19] 0.145 µM
inactive: [5] | [10] | [13] | [16]

CCCCOC(=O)CCCCCCCCC(=O)OCCCC
not listed: [3]
inactive: all other assays above

Oc1ccc2c(c1)OC[C@@H](N1CCC(O)(c3ccc(F)cc3)CC1)[C@H]2O
not listed: [3]
inactive: all other assays above

CNC(=O)[C@H]1O[C@@H](n2cnc3c(NCc4cc(Cl)ccc4OCc4cc(C)no4)ncnc32)[C@H](O)[C@@H]1N
not listed: [1]
inactive: all other assays above
